From article PMC5540273 (PLoS ONE, 2017)

Legend:
Settings in all cases: concentration: 1 μM, replicates: in singlicate; n = 1
AAK1 = test system: AAK1
ABL1-nonphosphorylated = test system: ABL1-nonphosphorylated
ABL1-phosphorylated = test system: ABL1-phosphorylated
ABL2 = test system: ABL2
ACVR1B = test system: ACVR1B
ACVR1 = test system: ACVR1
ACVR2A = test system: ACVR2A
ACVR2B = test system: ACVR2B
ACVRL1 = test system: ACVRL1
ADCK3 = test system: T1, ADCK3
T1 construct: gene CABC1

ADCK4 = test system: ADCK4
AKT1 = test system: AKT1
AKT2 = test system: AKT2
AKT3 = test system: AKT3
ALK = test system: ALK
AMPK-alpha1 = test system: T2, AMPK-alpha1
T2 construct: gene PRKAA1
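Further: KINOMEscan kinase panel screen.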

Row | SMILES | %Inh (AAK1) [%] | %Inh (ABL1-nonphosphorylated) [%] | %Inh (ABL1-phosphorylated) [%] | %Inh (ABL2) [%] | %Inh (ACVR1B) [%] | %Inh (ACVR1) [%] | %Inh (ACVR2A) [%] | %Inh (ACVR2B) [%] | %Inh (ACVRL1) [%] | %Inh (ADCK3) [%] | %Inh (ADCK4) [%] | %Inh (AKT1) [%] | %Inh (AKT2) [%] | %Inh (AKT3) [%] | %Inh (ALK) [%] | %Inh (AMPK-alpha1) [%]
1 | N#Cc1c(N2CCOCC2)sc(-c2ccn[nH]2)c1-c1ccc(Cl)cc1 | 70 | 42 | 0 | 9 | 15 | 0 | 0 | 0 | 0 | 12 | 0 | 0 | 0 | 0 | 0 | 9
2 | c1ccc(-c2n[nH]cc2-c2ccnc3ccccc23)nc1 [GW271431] | 16 | 14 | 1 | 16 | 79 | 46 | 2 | 75 | 0 | 20 | 24 | 0 | 2 | 0 | 19 | 19
3 | O=C1Cc2cc(Nc3nc(NCc4cccc(S(=O)(=O)C(F)(F)F)c4)ncc3C(F)(F)F)ccc2N1 | 8 | 0 | 0 | 0 | 0 | 3 | 0 | 0 | 0 | 0 | 2 | 0 | 1 | 0 | 0 | 2
4 | CNc1ncnc2[nH]ncc12 [SKF-18355] | 0 | 34 | 11 | 0 | 4 | 0 | 4 | 40 | 0 | 0 | 10 | 0 | 0 | 4 | 0 | 0
5 | CSc1ccc(-c2cc3ncnc(SCC(=O)O)c3s2)cc1 | 0 | 0 | 0 | 0 | 0 | 0 | 0 | 0 | 0 | 0 | 0 | 0 | 0 | 0 | 0 | 14
6 | Cc1c2ccc(N(C)c3ccnc(Nc4cccc(S(N)(=O)=O)c4)n3)cc2nn1Cc1ccccc1.Cl.Cl [GW787226] | 2 | 98.4 | 61 | 71 | 6 | 0 | 0 | 0 | 12 | 0 | 0 | 0 | 0 | 0 | 0 | 17
7 | c1ccc(-c2cc(-c3c[nH]nc3-c3ccccn3)ccn2)cc1 [GW576604] | 23 | 0 | 0 | 0 | 37 | 0 | 0 | 42 | 0 | 1 | 12 | 0 | 0 | 0 | 14 | 0
8 | O=C(Nc1cccc(-c2nn3ncccc3c2-c2ccnc(Nc3cccc(C(F)(F)F)c3)n2)c1)c1c(F)cccc1F [GSK299495] | 2 | 18 | 9 | 35 | 0 | 9 | 0 | 0 | 0 | 1 | 28 | 0 | 1 | 0 | 22 | 0
9 | Cc1cccc(Cn2ccn3c(=O)cc(N4CCOCC4)nc23)c1 [GSK2297542] | 15 | 7 | 0 | 13 | 0 | 0 | 0 | 4 | 6 | 27 | 44 | 0 | 4 | 0 | 36 | 1
10 | COc1ccc(Nc2nccc(N3CCC(NC(=O)Nc4cccc(C(C)=O)c4)C3)n2)cc1 (centres unmarked) [GSK1379731] | 0 | 0 | 0 | 7 | 0 | 0 | 0 | 11 | 0 | 0 | 11 | 0 | 0 | 0 | 15 | 0
11 | COc1ccc(Nc2nccc(N3CCC(NC(=O)Nc4cc(C)ccc4C)C3)n2)cc1 (centres unmarked) [GSK1379741] | 17 | 0 | 0 | 14 | 0 | 0 | 0 | 0 | 0 | 0 | 32 | 0 | 10 | 0 | 25 | 0
12 | O=C(NOCC1CC1)c1ccc(F)c(F)c1Nc1ccc(I)cc1Cl | 0 | 0 | 0 | 0 | 0 | 0 | 0 | 0 | 0 | 0 | 0 | 0 | 0 | 0 | 0 | 0
13 | CN1c2ccc(NCc3ccc(F)cc3)cc2-c2c(cnn2C)S1(=O)=O | 0 | 21 | 9 | 0 | 0 | 0 | 0 | 0 | 7 | 10 | 0 | 4 | 7 | 0 | 13 | 0
14 | NS(=O)(=O)c1cccc(-c2ccc3nccc(-c4cccc(S(N)(=O)=O)c4)c3c2)c1 [GW867253] | 27 | 36 | 15 | 0 | 0 | 0 | 0 | 0 | 0 | 0 | 10 | 2 | 0 | 10 | 0 | 0
15 | O=C(NCCNc1ccnc(Nc2ccc(F)cc2)n1)Nc1ccccc1F [GSK1379880] | 0 | 0 | 0 | 24 | 0 | 0 | 0 | 0 | 0 | 0 | 19 | 0 | 0 | 0 | 25 | 0
16 | O=c1cc(N2CCOCC2)nc2n(Cc3cccc(Cl)c3Cl)c(C3CC3)nn12 [GSK2358994] | 14 | 28 | 20 | 5 | 0 | 0 | 0 | 0 | 9 | 11 | 0 | 12 | 0 | 0 | 0 | 5
17 | [2H]C([2H])(c1cccc(C(F)(F)F)c1C)n1ccn2c(=O)nc(N3CCOCC3)cc12 [GSK2336394] | 0 | 0 | 0 | 17 | 0 | 0 | 0 | 1 | 31 | 8 | 28 | 0 | 0 | 0 | 17 | 0
18 | CC(C)Oc1ccc2c(-c3ccnc(Nc4ccc(N5CCN(C)CC5)cc4)n3)cnn2n1 [GW696155] | 90 | 39 | 53 | 14 | 0 | 69 | 0 | 0 | 0 | 20 | 83 | 0 | 0 | 0 | 42 | 41
19 | O=c1cc(N2CCOCC2)nc2n(Cc3cccc4ccccc34)ccn12 [GSK2333389] | 0 | 0 | 0 | 17 | 0 | 0 | 9 | 0 | 0 | 6 | 0 | 0 | 20 | 0 | 2 | 0
20 | O=C1NC(=O)C(N2CCc3ccccc32)=C1c1cccc(Cl)c1 [SB-408010] | 2 | 33 | 0 | 10 | 14 | 0 | 0 | 7 | 13 | 17 | 0 | 5 | 0 | 5 | 0 | 0
21 | COc1ccc(CNC(=O)NC2CCN(c3ccnc(Nc4ccc(OC)cc4)n3)C2)cc1 (centres unmarked) [GSK1379727] | 0 | 0 | 0 | 2 | 0 | 0 | 0 | 0 | 0 | 3 | 59 | 0 | 0 | 0 | 28 | 0
22 | Cn1ccc2ncnc(Oc3ccc(NC(=O)Nc4ccncc4)c(Cl)c3)c21 | 0 | 31 | 3 | 0 | 23 | 0 | 0 | 0 | 4 | 0 | 0 | 9 | 14 | 0 | 0 | 0
23 | NCC(NC(=O)c1cc(-c2cn[nH]c2)c(-c2ccnc3[nH]ccc23)s1)c1ccccc1.O=C(O)C(F)(F)F.O=C(O)C(F)(F)F (centres unmarked) [GSK1325775] | 86 | 1 | 0 | 0 | 0 | 52 | 15 | 0 | 0 | 52 | 58 | 66 | 23 | 83 | 38 | 17
